Assay [1] deals with MKL-1. Nature of the assay: qHTS assay to identify novel small-molecules to repurpose for Merkel cell carcinoma treatment (AID 1296009). Also: nearly all actives have a fitted effect of over 60% in size. Also: potency is read from the fitted curve at half-maximal effect. To be noted: MCC and control cell lines, CellTiter-Glo viability, 72 h; series mostly up to 46 µM. An outline of the steps:
(§1)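 Dose-response viability screen; 72 hr exposure at 37 degree celsius; CellTiter-Glo added, 10 min room temperature, luminescence read; RLUs scaled between no-cell and DMSO wells.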
For orientation: qHTS replaces the single test concentration by a dilution series.

For assay [2], the system named is MKL-2. The assay is described as above. The note with it: MCC and control cell lines, CellTiter-Glo viability, 72 h; series mostly up to 46 µM. An outline of the steps: as §1
(ATP-based viability assays read luminescence as a measure of living cells.)

The subject of assay [3] is UISO. The description is as above. The note with it: MCC and control cell lines, CellTiter-Glo viability, 72 h; series mostly up to 46 µM. An outline of the steps: as §1
The test system of assay [4] is WaGa. The description is as above. The note with it: MCC and control cell lines, CellTiter-Glo viability, 72 h; series mostly up to 46 µM. An outline of the steps:
as §1

For assay [5], the system named is C33A. Nature of the assay: Primary qHTS to identify gynecologic anti-cancer compounds using libraries of approved drugs and bioactive compounds (AID 1345084). Also: nearly all actives have a fitted effect of over 55% in size. To be noted: Gynecologic cancer cell panel viability, ATPlite luminescence, 48 h; series mostly up to 57.5 µM. An outline of the steps:
(§2)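 Luminescence from the ATPlite ATP-monitoring reagent indicates viable cell number; lower signal means cytotoxicity. Cells received compound 16 h after seeding and were exposed for 48 h across five concentrations.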

For assay [6], the system named is CAOV3. Described as above. To be noted: Gynecologic cancer cell panel viability, ATPlite luminescence, 48 h; series mostly up to 57.5 µM. An outline of the steps:
as §2

Assay [7] has as its system CASKI. The description is as above. To be noted: Gynecologic cancer cell panel viability, ATPlite luminescence, 48 h; series mostly up to 57.5 µM. A digest of the protocol: as §2
Assay [8] concerns Es-2. Described as above. The note with it: Gynecologic cancer cell panel viability, ATPlite luminescence, 48 h; series mostly up to 57.5 µM. An outline of the steps: as §2
Assay [9] concerns HeLa. The assay is described as above. The note with it: Gynecologic cancer cell panel viability, ATPlite luminescence, 48 h; series mostly up to 57.5 µM. An outline of the steps:
as §2

Assay [10] relates to Hek293T. The description is as above. To be noted: Gynecologic cancer cell panel viability, ATPlite luminescence, 48 h, control line for the selectivity index; series mostly up to 57.5 µM. A digest of the protocol:
as §2

Assay [11] deals with JEG-3. The assay is described as above. The note with it: Gynecologic cancer cell panel viability, ATPlite luminescence, 48 h; series mostly up to 57.5 µM. An outline of the steps:
as §2

The test system of assay [12] is OV90. The assay is described as above. To be noted: Gynecologic cancer cell panel viability, ATPlite luminescence, 48 h; series mostly up to 57.5 µM. A digest of the protocol: as §2
Assay [13] concerns PA-1. The assay is described as above. To be noted: Gynecologic cancer cell panel viability, ATPlite luminescence, 48 h; series mostly up to 57.5 µM. An outline of the steps: as §2
The test system of assay [14] is SKOV3. The assay is described as above. The note with it: Gynecologic cancer cell panel viability, ATPlite luminescence, 48 h; series mostly up to 57.5 µM. A digest of the protocol: as §2
For assay [15], the system named is Tov-21-G. Described as above. To be noted: Gynecologic cancer cell panel viability, ATPlite luminescence, 48 h; series mostly up to 57.5 µM. An outline of the steps:
as §2

Assay [16] deals with Tov112D. The assay is described as above. To be noted: Gynecologic cancer cell panel viability, ATPlite luminescence, 48 h; series mostly up to 57.5 µM. A digest of the protocol: as §2
Assay [17] can be described thus: Drug repurposing screens with cells derived from glioblastoma tumor samples (AID 1345199). Also: nearly all actives have a fitted effect of over 40% in size. Also: potency is read from the fitted curve at half-maximal effect. The note with it: GBM patient neurospheres viability, ATP luminescence, 48 h. A digest of the protocol: (§3)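 Primary testing used CD133+ neurospheres from four GBM patients, seven concentrations, 48 h exposure and ATP-based viability; confirmation added three slower-growing patient lines.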

In assay [18] the test system is astro. The assay is described as above. To be noted: viability, ATP luminescence, 48 h; series mostly up to 45.9 µM. A digest of the protocol:
as §3

Assay [19] concerns NIH3T3. Briefly: qHTS assay to identify novel small-molecules to repurpose for Merkel cell carcinoma treatment (AID 1296009). Also: nearly all actives have a fitted effect of over 60% in size. Also: potency is read from the fitted curve at half-maximal effect. To be noted: MCC and control cell lines, CellTiter-Glo viability, 72 h; at 44.8 µM (top of the series) unless noted. An outline of the steps: as §1
The mark [20] stands for this setting: at 45.9 µM (top of the series), tumour line B.
Where [21] appears, read: at 45.9 µM (top of the series), tumour line D.
The mark [22] stands for this setting: at 46.1 µM (top of the series), tumour line C.

The structures appear in SMILES notation. Results filed as inconclusive are left out. Values without a mark were called inactive. Calls of active or inactive are those of the source. Calls follow the shape of the dose curve; as a rule, active = well fitted curve in the direction sought with a large enough effect; inconclusive = small, poorly fitted or top-dose-only effect, or another doubt; inactive = no such curve, though single readings can be large; an effect the other way counts as inactive or inconclusive.
% is scaled to controls: 0 for no effect and ±100 for the full control effect.

On to `CC1(C)C(=O)N(CCN2CCC(C(=O)c3ccc(F)cc3)CC2)c2ccccc21`, for which the Potency entry in assay [1], in assay [2], in assay [3] and in [4] was “inactive” throughout.

Take `C[C@@H](N)C1CCC(C(=O)Nc2ccncc2)CC1` (some centres not stated): the Potency entry in assay [1], in assay [2], in assay [3] and in assay [4] was “inactive” throughout.

On to `CC1(C)NC(=O)N(c2ccc([N+](=O)[O-])c(C(F)(F)F)c2)C1=O`, for which the Potency result in [1], in assay [2], in assay [3], in assay [4], in assay [5] and in assay [6] was “inactive” each time. Moreover, the Potency entry in assay [7], in assay [8], in assay [9], in assay [10], in assay [11] and in [12] was “inactive” each time. Moreover, the Potency entry in assay [13], in assay [14], in assay [15] and in assay [16] was “inactive” in each case.

With `Cc1ccc(C)c(OCCCC(C)(C)C(=O)O)c1`, the Potency result in assay [1], in assay [2], in assay [3], in assay [4], in assay [5] and in assay [6] was “inactive” in each case. In addition, the Potency result in assay [7], in assay [8], in assay [9], in [10], in [11] and in assay [12] was “inactive” each time. In addition, the Potency result in assay [13], in assay [14], in assay [15], in [16] and in assay [18] was “inactive” throughout. Moreover, the activity, negative = cell killing in assay [17] (setting [20]) is -12.7%; in assay [17] (setting [21]), -0.928%; in assay [17] (at 46 µM (top of the series), tumour line A), -17.6%; in [17] (setting [22]), -8.64%.

Take `O=c1c(O)c(-c2ccc(O)cc2O)oc2cc(O)cc(O)c12`: the Potency entry in [1], in [2], in assay [3] and in assay [4] was “inactive” each time.

As for `O=C(O)c1cn(-c2ccc(F)cc2)c2cc(N3CCNCC3)c(F)cc2c1=O`, the Potency result in assay [1], in assay [2], in assay [3], in [4], in [5] and in [6] was “inactive” throughout. Moreover, the Potency entry in assay [7], in assay [8], in assay [9], in [10], in assay [11] and in assay [12] was “inactive” in each case. The Potency entry in assay [13], in assay [14], in [15], in assay [16] and in assay [18] was “inactive” in each case. For the same compound, the activity, negative = cell killing in assay [17] (setting [20]) is -14.1%; in [17] (setting [21]), -2.04%; in assay [17] (setting [22]) it was 0.795%.

As for `O=C(CCc1ccc(O)cc1)c1c(O)cc(O)cc1O`, the Potency in assay [1] is 9.35 µM (active); in [2] it was 4.69 µM (active); in [4] it was 5.9 µM (active). Moreover, in assay [19], the call was inactive.

Consider `Clc1ccc2c(N3CCN(CCCN4CCN(c5ccnc6cc(Cl)ccc56)CC4)CC3)ccnc2c1`, for which the Potency result in assay [1], in assay [2], in [3] and in assay [4] was “inactive” throughout.

Take `Cc1cccc(C#Cc2ccccc2)n1`: the Potency result in assay [1], in assay [2], in assay [3] and in assay [4] was “inactive” throughout.

As for `COC(=O)N[C@H](C(=O)N[C@@H](Cc1ccccc1)[C@@H](O)CN(Cc1ccc(-c2ccccn2)cc1)NC(=O)[C@@H](NC(=O)OC)C(C)(C)C)C(C)(C)C`, the Potency entry in [1], in assay [2], in [3], in [4], in assay [5] and in assay [6] was “inactive” throughout. For the same compound, the Potency result in assay [7], in [8], in assay [9], in [10], in assay [11] and in assay [12] was “inactive” throughout. For the same compound, the Potency entry in assay [13], in [14], in assay [15], in assay [16] and in assay [18] was “inactive” each time. Besides, the activity, negative = cell killing in [17] (setting [20]) is -0.919%; in [17] (setting [21]) it was -29.7%; in assay [17] (setting [22]), 8.04%. The Potency in assay [17] (tumour line A) was 11.2 µM (active).

Source of the values: PubChem BioAssay (NCATS).
